Source: PubChem (The Scripps Research Institute Molecular Screening Center)
TTR transcr act = TTR transcription activators in neuroblastoma reporter cells, primary screen, cell-based, luminescence, SH-SY5Y, TTR promoter Gaussia luciferase | 100% = recombinant luciferase protein wells | activation, % at 16.7 µM | 92,000 compounds, 1.3% hits;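 active means activation above the mean of all tested compounds plus 3 SD, cut at about 9.5% in these data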;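 further: cells exposed to compounds for one day before reading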
HuH7 TTR inh = TTR promoter reporter inhibitors in hepatoma cells, counter-screen for TTR transcription activator project, cell-based, luminescence, HuH7 hepatoma; HuH7 TTR promoter-Gaussia luciferase reporter; AID 1117279, 2014; inhibition, % at 16.7 µM; 1,100 compounds, 4% hits; shares compounds with TTR transcr act;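 active means average inhibition above the solvent-only control wells' mean plus 3 SD, cut at about 15% in these data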;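 further: inhibitors lower well luminescence so higher value means more inhibition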
TTR act confirm = TTR transcription activators, retest, confirmation, cell-based, luminescence, SH-SY5Y, triplicate; shares compounds with TTR transcr act; SHSY5Y TTR promoter Gaussia luciferase; 100% = purified Lucia enzyme wells, no cells; activation, % at 16.7 µM; 1,100 tested, under 10 active; AID 1117280, 2014;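 active means mean activation above a set limit taken from the earlier primary screen, cut at about 11% in these data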
Of the large screens only hits and unclear results are named; the others gave an inactive call (follow-up assays come after a bar, where shown). The entries come from a sample that favours hits as a whole.

CC(C)C[C@H](NC(=O)N1CC(=O)Nc2ccccc21)C(=O)N[C@H](Cc1c[nH]c2ccccc12)C(=O)O	none
CCNC(=O)Cc1ccc(Br)cc1	none
Cc1cnc(NC(=O)CCCc2nc3ccccc3s2)s1	TTR transcr act 13 | HuH7 TTR inh 16 | TTR act confirm inactive
CCOC(=O)N1CCN(C2CCCN(C(=O)c3ccccc3SC)C2)CC1 (stereo not given)	none
Cc1cccc(C)c1-n1nnnc1C1(C)CCC(=O)N1CC(F)(F)F (stereo not given)	none
c1ccc(-c2nn(Cc3ncco3)c3ccccc23)cc1	none
Cc1ccc(NS(=O)(=O)c2ccc(C(=O)NCCN3CCOCC3)cc2)cc1	TTR transcr act 15.1 | HuH7 TTR inh inactive | TTR act confirm inactive
COC(=O)c1ccc(NC(=O)CN2CCN(CCO)CC2)cc1	none
COc1cc2c(cc1OC)CN(CCC(C)c1ccc(Cl)cc1)CC2 (stereo not given)	none
COc1cccc(/C=C/C(=O)NCc2ccc(S(N)(=O)=O)cc2)c1	none
O=C(c1ccccc1)C1CCN(c2ncnc3sccc23)CC1	none
